Screens from PubChem BioAssay.
Only some compounds are listed: those with a hit (about 2.9% of all), similar ones and a draw of the others.
GLP1R ag – qHTS of GLP-1 Receptor Agonists; Glucagon-like peptide 1 receptor (Homo sapiens), P43220; HEK293 GLP-1R CRE-luciferase, luminescence, 4-6 h; cells express a hypersensitive GLP-1R form; Potency, µM (titrated, usually from 45.6 µM), usual class: activators; hit rate 0.007% among 380,000; AID 624172, 2012
Target sequence (P43220 whole entry, looked up): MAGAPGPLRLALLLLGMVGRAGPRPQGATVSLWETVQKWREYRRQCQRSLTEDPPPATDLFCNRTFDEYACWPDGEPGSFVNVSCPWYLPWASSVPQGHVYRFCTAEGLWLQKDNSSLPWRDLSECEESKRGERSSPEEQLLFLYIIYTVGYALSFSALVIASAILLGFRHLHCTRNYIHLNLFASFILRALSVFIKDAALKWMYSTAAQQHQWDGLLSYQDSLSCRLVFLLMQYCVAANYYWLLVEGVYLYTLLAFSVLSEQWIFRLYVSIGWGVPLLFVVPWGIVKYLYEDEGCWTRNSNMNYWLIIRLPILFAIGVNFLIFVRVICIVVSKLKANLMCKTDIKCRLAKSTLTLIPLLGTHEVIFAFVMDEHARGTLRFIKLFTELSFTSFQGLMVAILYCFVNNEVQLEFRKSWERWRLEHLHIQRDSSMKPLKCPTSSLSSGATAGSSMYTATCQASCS
GLP-1R inv ag – qHTS of GLP-1 Receptor Inverse Agonists (Inhibition Mode). HEK293 GLP-1R CRE-luciferase, luminescence, 24 h; GLP-1R form is constitutively active. Potency, µM (highest dose often 38.3 µM), hits mostly inhibitors. hit rate 1.6% among 410,000. AID 624417, 2012; also: nearly all actives have a fitted effect of over 55% in size
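Seeding at 200 cells/uL, 12 h culture, 24 hr compound treatment, then luciferase reagent and a luminescence read; cells are HEK293 stably expressing a constitutively active GLP-1R plus cAMP-responsive luciferase.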
ClpP mod – qHTS Assay for Activators of ClpP; purified B. subtilis ClpP, FRET peptide cleavage, 20 min; Potency, µM (series often up to 57.5 µM); hit rate 1.9% among 340,000; ATP-dependent Clp protease proteolytic subunit (Bacillus subtilis (strain 168)), P80244; active = well fitted falling curve with a large enough effect; inconclusive = small, poorly fitted or top-dose-only effect; inactive = no such curve, though single readings can be large or run the other way; also: the source files actives as falling curves though it sought activators and does not explain the sign; nearly all actives have a fitted effect of over 65% in size
Target sequence (P80244 whole entry, looked up): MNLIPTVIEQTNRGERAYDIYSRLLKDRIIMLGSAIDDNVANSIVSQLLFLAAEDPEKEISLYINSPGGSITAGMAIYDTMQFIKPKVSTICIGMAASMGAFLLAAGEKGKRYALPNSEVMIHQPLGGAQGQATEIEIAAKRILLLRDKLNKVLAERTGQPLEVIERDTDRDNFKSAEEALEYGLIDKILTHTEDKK
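ClpP 10 microg/mL final, pH 8 Tris/KCl buffer with BSA, glycerol, Tween-20; compound pinned in; FRET-FV substrate; RT 20 min; Ex320/Em430; ΔFRET vs ADEP 5.8 microM, DMSO, no enzyme.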
LDHA block – qHTS assay for inhibitors of human lactate dehydrogenase. L-lactate dehydrogenase A chain (Homo sapiens), P00338. purified LDHA, NADH/diaphorase-resazurin fluorescence; active compounds read low. activity change, % (values are at about 110 or 230 µM). hit rate 0.15% among 480,000. AID 1347041, 2019; in the data active = activity change below about -30%; inconclusive = mostly about -25% to -30%
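Remaining NADH was detected by diaphorase (0.133 mg/mL) converting 37 µM resazurin to fluorescent resorufin, read at 0 and 20 minutes. The preceding 5-minute room-temperature reaction used 2 nM LDHA, 0.2 mM sodium pyruvate and 0.06 mM NADH at pH 7.4.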
p53 reactivator – qHTS assay for re-activators of p53 using a Luc reporter | H1299 p53-A138V BP100-luciferase reporter, luminescence, 24 h | Potency, µM (top dose mostly 92.2 µM), most hits filed as activators | hit rate 0.063% among 320,000 | AID 504706, 2011; also: nearly all actives have a fitted effect of over 45% in size
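H1299 (p53-null), stable ts p53-A138V + BP100-Luc; 1000 cells/well, Opti-MEM/10% FBS; cpd 4 pt, 1:5; 24 h, 37 deg C, 5% CO2; detection reagent 10 min RT; luminescence.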
GLP1R cytotox – qHTS of GLP-1 Receptor Inverse Agonists: Cytotox Screen. HEK293 cAMP-luciferase reporter cells, luminescence, 24 h. Potency, µM (highest dose often 38.3 µM), hits mostly inhibitors. hit rate 0.13% among 410,000. AID 624418, 2012;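 also: loss of luciferase light is scored as toxicity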
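Cells in DMEM/10% Nu serum/1% pen-strep, 1536-well format. Pre-incubated 12 h, dosed with 23 nL compound, incubated a further 24 h. Luciferase detection, 12 min at room temp, luminescence.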
Of the large screens only hits and unclear results are named; the others gave an inactive call. Unless noted, calls follow the shape of the dose curve; as a rule, active = well fitted curve in the direction sought with a large enough effect; inconclusive = small, poorly fitted or top-dose-only effect, or another doubt; inactive = no such curve, though single readings can be large; an effect the other way counts as inactive or inconclusive.

O=S(=O)(Nc1nc2ccccc2nc1Nc1cccc(S(=O)(=O)N2CCCCC2)c1)c1ccccc1	GLP-1R inv ag 11.2µM, ClpP mod 25.1µM
COc1cccc(CNC(C)(C)CO)c1OCc1ccc(Cl)cc1	GLP-1R inv ag 11µM (no result: ClpP mod)
CC(C)CC(=O)Nc1cccc(-c2csc(-c3ccccc3)n2)c1	GLP-1R inv ag 10µM, p53 reactivator inconclusive
Cc1ccc(C)c(N=Nc2nc3ccccc3n2C)c1	GLP-1R inv ag inconclusive, GLP1R cytotox inconclusive
Cc1nc(SC2CC(=O)N(c3cc(Cl)cc(Cl)c3)C2=O)nc2c1CCCC2 (centres undefined)	GLP-1R inv ag inconclusive, GLP1R cytotox inconclusive
Clc1ccc2[nH]c3c(NCCCN4CCOCC4)ncnc3c2c1	GLP-1R inv ag inconclusive, ClpP mod 20µM
COc1ccc(NC(=O)CC2SCCNC2=O)cc1 (centres undefined)	none (no result: GLP1R ag, GLP-1R inv ag, ClpP mod, p53 reactivator, GLP1R cytotox)
O=C(CSc1n[nH]c(=O)[nH]c1=O)NCC1CCCCC1	none
CNC(=S)Nc1cccc(C(C)=O)c1	none
O=C(O)c1cc(-c2ccc(/C=C3/SC(=S)N(Cc4ccccc4)C3=O)o2)ccc1Cl	none (no result: ClpP mod)
Cc1cccc(C2Nc3ccccc3C(=O)N2c2ccc(F)cc2)n1 (centres undefined)	ClpP mod 32µM
O=C(NCc1ccccn1)Nc1cc(Cl)ccc1Cl	none
O=c1c2c(nc3cc(-c4ccc(F)cc4)[nH]n13)CCCC2	GLP-1R inv ag inconclusive, ClpP mod 10µM, GLP1R cytotox inconclusive
O=C(CN1C(=O)NC2(CCCC2)C1=O)OCCOc1cccc(Cl)c1	none
CCN(CC)C(=O)CSc1nnc(-c2ccccc2)n1-c1ccccc1	GLP-1R inv ag inconclusive
COc1cc(CN2CCN(CCc3ccccc3)C(CCO)C2)cc(OC)c1 (centres undefined)	ClpP mod 31.6µM
O=C(NCC(c1ccco1)N1CCCCC1)c1ccc(S(=O)(=O)Nc2ccccc2)cc1 (centres undefined)	GLP-1R inv ag inconclusive (no result: ClpP mod)
N#Cc1ccccc1S(=O)(=O)N1CCN(c2ccc(S(=O)(=O)N3CCOCC3)cn2)CC1	none
CN(CC1COc2ccccc2O1)C(=S)NC1CCCCC1 (centres undefined)	GLP-1R inv ag 5µM
CN1CCN(c2nc(-c3cccs3)nc3ccccc23)CC1	GLP-1R inv ag inconclusive, GLP1R cytotox inconclusive
CCOC(=O)c1c(C)nc2sc(C(=O)Nc3ccc(OC)cc3)c(N)c2c1-c1ccc(OC)cc1	none
Cc1ccc(/C=C/C(=O)c2cc(Br)ccc2OC(=O)c2ccco2)cc1	GLP-1R inv ag inconclusive, p53 reactivator inconclusive
COc1ccc(OC)c(-n2c(-c3ccc(S(C)(=O)=O)cc3)cc(C=O)c2C)c1	none
O=C1NN(c2cccc(Br)c2)C(=O)/C1=C\c1ccc(O)cc1	GLP-1R inv ag 10µM, GLP1R cytotox inconclusive
O=C(CN1CCN(C(c2ccccc2)c2ccccc2)CC1)N1N=CCC1c1ccccc1 (centres undefined)	GLP-1R inv ag 11µM (no result: ClpP mod)
CCOc1ccc(CCNC(=O)c2cnc3sc(N(CC)CC)nn3c2=O)cc1OCC	ClpP mod inconclusive (no result: GLP1R ag, p53 reactivator)
COc1ccc(C(C)(C)C)cc1NC(=O)CNc1cccc2ccccc12	GLP-1R inv ag inconclusive, ClpP mod 11µM
COc1ccc(CCOC(=O)c2cc(S(=O)(=O)N3CCCCC3)ccc2N2CCOCC2)cc1	none (no result: GLP1R ag, GLP-1R inv ag, ClpP mod, p53 reactivator, GLP1R cytotox)
C=CCn1c(CCc2cc(C(C)(C)C)c(O)c(C(C)(C)C)c2)n[nH]c1=S	GLP-1R inv ag inconclusive, GLP1R cytotox 11µM (no result: ClpP mod)
COc1ccc(-c2nc(CS(=O)CC(=O)NCc3ccc(F)cc3)c(C)o2)cc1OC (centres undefined)	ClpP mod 28µM (no result: GLP1R ag, p53 reactivator)
CCCC(NCC(O)COc1ccc(-c2ccccc2)cc1)c1ccccc1 (centres undefined)	GLP-1R inv ag 12.6µM, GLP1R cytotox inconclusive
COc1ccc(-c2csc3ncnc(N4CCN(c5ccccc5Cl)CC4)c23)cc1	GLP-1R inv ag inconclusive, ClpP mod inconclusive
CC(=O)Nc1nc2n(n1)C(c1ccccc1)C=C(c1ccccc1)N2 (centres undefined)	ClpP mod 28.2µM
CCNc1nc(-c2ccc(NC(C)=O)cc2F)cs1	none (no result: GLP1R ag, GLP-1R inv ag, ClpP mod, p53 reactivator, GLP1R cytotox)
Brc1ccc(CSc2ccc(-c3ccccn3)nn2)cc1	LDHA block -31 (no result: GLP1R ag, GLP-1R inv ag, ClpP mod, p53 reactivator, GLP1R cytotox)
O=C(CSc1ccc(Cl)cc1)N1CCN(c2ccc([N+](=O)[O-])cc2Cl)CC1	GLP-1R inv ag inconclusive
O=C(Nc1ccccc1)N(Cc1ccccc1)CC(O)C(F)(F)F (centres undefined)	ClpP mod 28µM
CCN(C(=O)Cn1nc(C(N)=O)c2ccccc2c1=O)C1CCCC1	none (no result: GLP1R ag, GLP-1R inv ag, ClpP mod, p53 reactivator, GLP1R cytotox)
OCc1cn(-c2ccccc2)nc1-c1ccc(-c2nn(-c3ccccc3)cc2CO)cc1	ClpP mod 28µM
CC(C)N(C(=O)COC(=O)c1n[nH]c(=O)c2ccccc12)C1CCCCC1	none (no result: GLP1R ag, GLP-1R inv ag, ClpP mod, p53 reactivator, GLP1R cytotox)
O=C(CSc1nc(-c2ccccc2)cc(C(F)(F)F)n1)NCc1cccs1	GLP-1R inv ag inconclusive
Cc1ccc(Cl)cc1N1CCN(C(=O)CSc2ccsc2[N+](=O)[O-])CC1	ClpP mod 28µM
Cc1nn(-c2cccc(Cl)c2)c2nc(-c3ccco3)cc(C(=O)O)c12	ClpP mod 14µM
Nn1c(SCc2cn3cc(Cl)ccc3n2)nnc1-c1ccncc1	none (no result: ClpP mod)
COC(=O)C1CCN(C(=O)COC(=O)c2n[nH]c3ccccc23)CC1	ClpP mod 31.6µM, p53 reactivator inconclusive
CSc1ccccc1NC(=O)CSCc1ccc(C)cc1	GLP-1R inv ag 5.01µM
O=C(O)COc1ccc(NC(=O)c2ccc3c(c2)C(=O)N(C2CCCCC2)C3=O)cc1	none
NC(=O)NNC1=Nc2cccc3cccc1c23	ClpP mod inconclusive
CCc1ccc(OCC(=O)Nc2ccc(S(=O)(=O)NC(C)(C)C)cc2)c(Br)c1	none (no result: GLP1R ag, GLP-1R inv ag, ClpP mod, p53 reactivator, GLP1R cytotox)
CC1C/C(=C/c2cccn2C)C(=O)/C(=C/c2cccn2C)C1 (centres undefined)	GLP-1R inv ag 13µM
FC(F)(F)c1cc(Cl)c2nc(-c3ccc(Cl)cc3)c(Cc3ccccc3)n2c1	ClpP mod inconclusive (no result: p53 reactivator)
CC1CCN(C(=O)Cn2cc(C(=O)C3CC3)c3ccccc32)CC1	none
COc1ccc(-c2nc(-c3cccc(C)c3)nc(Cl)c2C#N)cc1	none (no result: GLP1R ag, GLP-1R inv ag, ClpP mod, LDHA block, GLP1R cytotox)
